# Experimental data published in the supplement of paper PMC7366291.
# Where a name gives a salt, the structure may show the parent alone. ± gives the standard deviation.
# Test system: Danio rerio Tg(wt1b:EGFP) embryo, pronephros
# Assay: glomerular separation, fold change vs DMSO control; higher = glomeruli further apart (abnormal)
# Settings: 25 µM; exposure: 24-48 hpf
# Method in brief: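 Every feature is expressed as a fold change relative to the averaged DMSO-treated embryos of the same day. The exposure ran from 24 to 48 hpf at 28.5°C, with dechorionated Tg(wt1b:EGFP) zebrafish embryos in HEPES-buffered E3 containing 0.003% PTU, 0.5% DMSO and 25 μM compound. Dorsal pronephros images taken in agarose-filled 96-well plates were reduced to maximum projections, on which 16 reference points were set by hand in Fiji for a macro to compute distances and angles. Values more than 2 SD from the feature mean were not used.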
row,SMILES,glomerular separation
1,CC(=O)[C@@]1(O)CC[C@H]2[C@@H]3C[C@H](C)C4=CC(=O)C=C[C@]4(C)[C@@]3(F)[C@@H](O)C[C@@]21C [Fluorometholone],1.11 ± 0.27
2,C[C@H](N)[C@H](O)c1cccc(O)c1 [Metaraminol bitartrate],0.797 ± 0.44
3,CC(NCCc1ccc(O)cc1)C(O)c1ccc(O)cc1 (centres undefined) [Ritodrine hydrochloride],1.03 ± 0.28
4,C=CCOc1ccccc1OCC(O)CNC(C)C (centres undefined) [Oxprenolol hydrochloride],0.751 ± 0.34
5,O=C1c2ccccc2C(=O)C1c1ccccc1 [Phenindione],1.02 ± 0.37
6,CCc1nn(CCCN2CCN(c3cccc(Cl)c3)CC2)c(=O)n1CCOc1ccccc1 [Nefazodone hydrochloride],0.987 ± 0.43
7,CCN(CC)C(=S)SSC(=S)N(CC)CC [Disulfiram],3.4 ± 1.9
8,CC[C@@]1(O)C(=O)OCc2c1cc1n(c2=O)Cc2cc3c(CN(C)C)c(O)ccc3nc2-1 [Topotecan],1.74 ± 0.72
9,C#C[C@]1(O)CC[C@H]2[C@@H]3CCc4cc(O)ccc4[C@H]3CC[C@@]21C [Ethinylestradiol],1.64 ± 0.76
10,CCN1CCN(c2cc3c(cc2F)c(=O)c(C(=O)O)cn3C2CC2)CC1 [Enrofloxacin],0.888 ± 0.34
11,CCCCNc1c(C(=O)OCC)c(C)nc2c1cnn2CC [Tracazolate hydrochloride],1.18 ± 0.63
12,CC(=O)N[C@@H](CC(C)C)C(=O)O [N-Acetyl-L-leucine],1.02 ± 0.21
13,Cc1nc2ccccn2c(=O)c1CCN1CCC(C(=O)c2ccc(F)cc2)CC1 [Pirenperone],0.831 ± 0.3
14,CC(=C(CCO)SSCC1CCCO1)N(C=O)Cc1cnc(C)nc1N (stereo in doubt) [Fursultiamine Hydrochloride],1.06 ± 0.24
15,CCn1cc(C(=O)O)c(=O)c2cc(F)c(N3CCNC(C)C3)c(F)c21 (centres undefined) [Lomefloxacin hydrochloride],1.54 ± 1.1
16,NC(=O)c1ncn([C@@H]2O[C@H](CO)[C@@H](O)[C@H]2O)n1 [Ribavirin],0.913 ± 0.3
17,CN1[C@@H]2CC[C@H]1C[C@@H](OC(=O)c1c[nH]c3ccccc13)C2 [Tropisetron hydrochloride],1.8 ± 0.91

row,SMILES,glomerular separation
1,CCC1=C(C)CN(C(=O)NCCc2ccc(S(=O)(=O)NC(=O)N[C@H]3CC[C@H](C)CC3)cc2)C1=O [Glimepiride],0.872 ± 0.29
2,COc1ccccc1N1CCN(CC(O)COc2cccc3ccccc23)CC1 (centres undefined) [Naftopidil dihydrochloride],0.922 ± 0.42
3,COc1c(N2CCNC(C)C2)c(F)cc2c(=O)c(C(=O)O)cn(C3CC3)c12 (centres undefined) [Gatifloxacin],0.71 ± 0.24
4,C=C1C[C@H]2[C@@H]3C=C(C)C4=CC(=O)CC[C@]4(C)[C@H]3CC[C@]2(C)[C@@]1(OC(C)=O)C(C)=O [Melengestrol acetate],0.846 ± 0.24
5,COC(=O)C1=C(C)NC(C)=C(C(=O)OCCN(C)Cc2ccccc2)C1c1cccc([N+](=O)[O-])c1 (centres undefined) [Nicardipine hydrochloride],1.13 ± 0.73
6,O=S(=O)(O)c1cc(O)ccc1O [Ethamsylate],1.12 ± 0.45
7,COc1cc(N)c(Cl)cc1C(=O)NC1CCN(Cc2ccccc2)CC1 [Clebopride maleate],0.962 ± 0.3
8,CCCCC1C(=O)N(c2ccccc2)N(c2ccccc2)C1=O [Phenylbutazone],5.01 ± 1.6
9,CC(=O)Oc1ccc(C(c2ccc(OC(C)=O)cc2)c2ccccn2)cc1 [Bisacodyl],0.927 ± 0.28
10,Cc1onc(-c2c(F)cccc2Cl)c1C(=O)N[C@@H]1C(=O)N2[C@@H]1SC(C)(C)[C@@H]2C(=O)O [Flucloxacillin sodium],1.05 ± 0.33
11,CCCCCCCCNC(C)C(O)c1ccc(SC(C)C)cc1 (centres undefined) [Suloctidil],4.23 ± 2.2
12,COc1ccc(-c2ccc3cc(C(=O)O)ccc3c2)cc1C12CC3CC(CC(C3)C1)C2 [Adapalene],0.97 ± 0.49
13,Cn1c(=O)c2c(ncn2CC2OCCO2)n(C)c1=O [Doxofylline],1.55 ± 0.87
14,COc1ccccc1OCC(O)COC(N)=O (centres undefined) [Methocarbamol],1.02 ± 0.45
15,CN(CCCCCCCCCCN(C)C(=O)Oc1cccc([N+](C)(C)C)c1)C(=O)Oc1cccc([N+](C)(C)C)c1 [Demecarium bromide],1.54 ± 0.77
16,COc1ccccc1N1CCN(CCCNc2cc(=O)n(C)c(=O)n2C)CC1 [Urapidil hydrochloride],1.09 ± 0.36
17,CCC(=O)[C@@]1(C)[C@H](C)C[C@H]2[C@@H]3CCC4=CC(=O)C=C[C@]4(C)[C@H]3[C@@H](O)C[C@@]21C [Rimexolone],1.28 ± 0.36
